Screening results deposited in PubChem by The Scripps Research Institute Molecular Screening Center.
Shown are actives, neighbours in structure and some others; about 2.4% of the full set was active somewhere.
CHO-K1 Ca antag: counter-screen for M1 antagonists: effect in parental CHO-K1 cells; ATP-induced calcium, Fluo-8 fluorescence; inhibition, % at 3 µM; actives 0.6% (n = 360,000); AID 602250;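 active means inhibition above a per-plate cutoff, the plate's mean sample inhibition plus 3 SD, cut at about 24% in these data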;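 further: 0% = DMSO plus EC80 ATP and 100% = DMSO alone without ATP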
M1 PAM parental: nonselective calcium activators in parental CHO-K1 cells, primary screen, counter-screen for M1 PAM project, cell-based, Fluo-8 calcium fluorescence, full deck, 1536-well; ATP EC20; 0% at ATP EC20, 100% at ATP max; activation, % at 3 µM; actives 0.02% (n = 360,000); AID 602247, 2012;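 active means activation above the run cutoff, the mean activation of all test compounds plus 3 SD, cut at about 40% in these data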;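 further: peak over basal fluorescence ratio in a 140 s read after ATP addition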
CHRM1 agonist: human M1 muscarinic receptor agonists, primary screen, Fluo-8 calcium fluorescence, CHO-K1 cells, HTS. Muscarinic acetylcholine receptor M1 (Homo sapiens), P11229. CHO-K1 hM1, agonist mode; 0% DMSO, 100% acetylcholine EC100. activation, % at 3 µM. actives 0.33% (n = 360,000). AID 588814, 2011;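 active means activation above the run's mean compound activation plus 3 SD, cut at about 16% in these data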;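 further: peak over basal fluorescence ratio within a 140 s kinetic read after compound addition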
Target sequence (P11229 whole entry, looked up): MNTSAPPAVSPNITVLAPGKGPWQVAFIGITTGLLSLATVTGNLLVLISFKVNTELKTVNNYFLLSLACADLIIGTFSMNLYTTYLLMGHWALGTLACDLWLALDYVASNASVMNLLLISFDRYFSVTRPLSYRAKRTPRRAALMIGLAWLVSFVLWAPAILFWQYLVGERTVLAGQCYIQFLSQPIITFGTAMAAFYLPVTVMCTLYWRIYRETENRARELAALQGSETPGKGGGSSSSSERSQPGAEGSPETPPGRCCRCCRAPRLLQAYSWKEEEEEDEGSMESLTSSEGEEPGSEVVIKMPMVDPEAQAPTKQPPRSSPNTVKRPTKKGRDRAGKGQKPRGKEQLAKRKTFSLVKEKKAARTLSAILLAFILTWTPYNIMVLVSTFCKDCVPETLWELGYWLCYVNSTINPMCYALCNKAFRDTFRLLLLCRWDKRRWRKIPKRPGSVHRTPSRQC
M1 ag parental: counter-screen for M1 agonists: effect in parental CHO-K1 cells | AID 602248, 2012 | activation, % at 3 µM | actives 0.48% (n = 360,000) | Fluo-8 calcium fluorescence; scaled to maximal ATP response, vehicle zero; in the data active means activation above about 15%;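 further: untransfected CHO-K1 host cells lacking M1 receptor as counterscreen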
M1 antag: human M1 muscarinic receptor antagonists, primary screen, CHO-K1 cells, Fluo-8 calcium fluorescence, 1536-well | Muscarinic acetylcholine receptor M1 (Homo sapiens), P11229 | CHO-K1 hM1, ACh EC80 antagonist | inhibition, % at 3 µM | actives 1.3% (n = 360,000) | AID 588852, 2011;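 active means percent inhibition above its own plate's cutoff, namely the mean of that plate's compound wells plus 3 SD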;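 further: peak over basal fluorescence ratio during 140 s after agonist addition; 0% = ACh EC80 plus DMSO and 100% = DMSO alone without agonist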
M1 PAM: human M1 muscarinic receptor positive allosteric modulators, primary screen, CHO-K1 cells, Fluo-8 calcium fluorescence, 1536-well; AID 588819, 2011; actives 0.088% (n = 360,000); activation, % at 3 µM; Muscarinic acetylcholine receptor M1 (Homo sapiens), P11229; CHO-K1 hM1, ACh EC20; 0% = ACh EC20, 100% = maximal ACh; in the data active means activation above about 19%, passing the limit was not always enough
Active calls of the source: *.

SMILES | CHO-K1 Ca antag | M1 PAM parental | CHRM1 agonist | M1 ag parental | M1 antag | M1 PAM
O=C(c1ccc2c(c1)OCO2)C1CCCN(CC2CCCCC2)C1 (configuration not stated) | -8.8 | 4.4 | -15.3 | 3.8 | 42.0* | -36.6
CCCCCCC(=O)c1c(O)n(-c2ccc(OC)cc2)c(=O)[nH]c1=O (tested in a mixture with another compound) | -0.7 | -6.5 | -3.5 | 0.1 | -0.3 | 0.5
O=P(N1CC1)(N1CC1)N1CCc2ccccc21 | 4.0 | -10.1 | -1.5 | 0.0 | 9.0 | -3.7
CCOC(=O)c1cccc(C2=C(CNC(C)=O)[C@H]3CC[C@@H](C2)N3Cc2ccccc2)c1 | 17.3 | -12.9 | -6.6 | -0.6 | 31.1* | -15.4
CC(C)c1ccc(N2C(=O)NC(=O)/C(=C\c3cnc(-c4ccccc4)nc3)C2=O)cc1 | 1.3 | -0.5 | -2.5 | 0.1 | 3.5 | 26.3*
COC(=O)C1=C(c2ccccc2)C[C@@H]2CC[C@H]1N2C(=O)NCc1ccc(F)cc1 | -7.3 | 4.9 | -12.8 | -0.6 | 67.0* | -37.0
CCOC(=O)C(O)(c1ccc(NC(=O)Oc2ccccc2)cc1)C(F)(F)F (configuration not stated) | 10.7 | -4.1 | -6.9 | 0.1 | 3.4 | 1.4
O=[N+]([O-])c1ccc(N2CCCCCC2)c2nonc12 | 52.8* | -20.1 | 145.4* | 161.8* | 53.2* | -32.7
CC12CCC(=O)C=C1CC(O)C1C2CCC2(C)C1CCC2(C)O (configuration not stated) | 23.4 | -24.3 | -0.4 | -0.4 | 27.5 | -13.7
CN(C)C1CCc2[nH]c3c(F)cc(F)cc3c2C1 (configuration not stated) | 1.9 | 13.8 | -8.6 | 0.8 | 34.6* | -17.7
COC(=O)C1=C(c2cc3ccccc3o2)C[C@@H]2CC[C@H]1N2C(=O)NCc1ccc(F)cc1 | -13.7 | 12.5 | -12.0 | -0.2 | 66.9* | -38.0
CC1=CC(O)C(O)C2(C)C1CC1OC(=O)CC3C(C)C(O)C(=O)C2C13CO (configuration not stated) | -8.5 | 4.9 | -2.0 | 1.0 | -14.6 | 6.9
Clc1ccc(C[n+]2c(-c3ccccc3)cc(-c3ccccc3)cc2-c2ccccc2)cc1 | 8.0 | -0.6 | -5.7 | 4.6 | 36.2* | -14.2
Cc1cccc(CN2CCCC(C(=O)c3ccc4c(c3)OCO4)C2)n1 (configuration not stated) | 4.3 | -6.8 | -13.2 | -0.1 | 33.1* | -32.0
Cc1cccc(CN2CCCC(C(=O)c3cccc(OC(C)C)c3)C2)n1 (configuration not stated) | -8.2 | 9.3 | -12.3 | 1.7 | 17.1 | -30.0
COc1ccc(OCC#CCN2CCCCCC2)cc1 | -1.2 | 8.1 | -9.7 | 0.2 | 6.9 | -15.7
COc1ccc(-n2c(O)c(/C(C)=N/N3CCCCCC3)c(=O)[nH]c2=O)cc1 | -5.1 | 0.1 | -1.5 | -0.2 | -11.9 | 33.8*
O=C(Cn1c(NCCCl)nc2ccccc21)c1ccc(Br)cc1 | -7.7 | 21.5 | -1.0 | 2.0 | -14.9 | 9.7
CCN1/C(=C\C=C\C2=[N+](CC)c3ccccc3C2(C)C)C(C)(C)c2ccccc21 | 94.4* | -24.2 | 387.8* | 313.2* | 96.4* | -19.6
Cc1ccc(CC(=O)N2CCN(Cc3ccccc3)CC2)cc1 | -12.6 | 16.7 | -11.2 | 1.2 | -9.6 | 6.8
COc1ccccc1CC(=O)N1CCN(CCc2ccccc2)CC1 | 24.9* | -23.7 | -3.8 | 0.6 | -11.3 | 7.5
CCc1nn(CC(=O)N2CCC3(CC2)OCCO3)c(=O)c2cc3ccccc3n12 | -12.2 | 15.2 | 4.9 | 1.9 | -7.8 | 2.4
CCCC(CCC)C(=O)OC[N+](C)(C)CCOC(=O)C(O)(c1ccccc1)C1CCCC1 (configuration not stated) | 0.3 | 3.3 | -12.3 | 0.4 | 99.1* | -30.7
CN(C)CC#CCn1c2ccccc2c2ccccc21 | -8.1 | 18.4 | -4.7 | 1.7 | 14.6 | -12.3
CC1CCC(NCCc2ccc3c(c2)OCO3)CC1 (configuration not stated) | -24.6 | 11.0 | -10.2 | 2.3 | 33.9* | -29.6
SMILES | CHO-K1 Ca antag | M1 PAM parental | CHRM1 agonist | M1 ag parental | M1 antag | M1 PAM
Nc1c2c(nc3sc4c(c13)CCCC4)CCCCC2 | -13.1 | 27.2 | -3.4 | 3.6 | 35.9* | -20.3
COc1ccc(-n2c(O)c(/C(C)=N/Nc3ccccc3)c(=O)[nH]c2=O)cc1 | -10.4 | 18.6 | -3.5 | 1.2 | -1.9 | 3.8
COC(=O)c1c2[n+](cc3cc(OC)c(OC)cc13)CCc1cc(OC)c(OC)cc1-2 | -16.2 | 8.9 | -7.0 | 0.1 | 0.6 | 2.5
Cc1cccc(CCNCc2cc3ccc(C)cc3[nH]c2=O)c1 | -19.4 | 12.5 | -4.8 | 2.5 | -12.7 | 6.8
O=C(COc1ccc(Cl)cc1)NC1CN2CCC1CC2 (configuration not stated) | -2.5 | 20.6 | -5.3 | 0.5 | 45.0* | -18.6
CN1C2CCC1CC(OC(=O)c1cc(Cl)cc(Cl)c1)C2 (configuration not stated) | -13.4 | 32.3 | -4.2 | 2.0 | 47.4* | -21.9
CCCCCCCSc1cc(OC)c(CCNC)cc1OC | -11.7 | 22.9 | -0.8 | 4.6 | 7.3 | 1.4
COc1cc(/C=C/[N+](=O)[O-])ccc1O | -0.1 | -11.3 | -2.1 | -0.2 | 6.9 | 1.6
O=[N+]([O-])/C=C1/NCCN1Cc1ccc(Cl)nc1 | 26.1* | -13.8 | -5.0 | -0.4 | 7.7 | -5.5
C[n+]1c(-c2ccccc2)cc(-c2ccc(Cl)cc2)cc1-c1ccccc1 | 15.9 | -13.6 | -13.7 | -0.6 | -12.3 | 10.4
COC(=O)C1=C(c2ccc3ccccc3c2)C[C@@H]2CC[C@H]1N2C(=O)NCCNC(C)=O | -13.2 | 14.2 | -13.7 | 0.9 | -8.7 | 8.6
Brc1ccc2[nH]cc(/C=N/N3CCCCC3)c2c1 | 1.3 | 8.1 | 32.1* | 0.9 | 7.3 | -5.0
Nc1c2c(nc3sc4c(c13)CCCC4)CCCC2 | -5.5 | 12.6 | -9.7 | 1.5 | -2.8 | -9.8
O=c1[nH]c(O)c(C=Nc2ccc(Cl)c(C(F)(F)F)c2)c(=O)[nH]1 | -6.7 | 5.9 | -10.9 | 0.6 | 40.8* | -25.7
COC(=O)C(O)(c1ccc(NC(=S)NC(=O)c2ccc(Cl)cc2Cl)c(C)c1)C(F)(F)F (configuration not stated) | 13.5 | 4.5 | 10.7 | 11.5 | 16.2 | -0.6
COc1ccc2cc(C(=O)C3CCCN(C4CCOCC4)C3)ccc2c1 (configuration not stated) | -11.8 | 10.0 | -7.2 | 2.2 | 3.6 | -8.5
